Screens (PubChem)
L major viab = Leishmania major promastigote growth inhibition, primary screen. Leishmania major promastigotes, resazurin fluorescence viability. inhibition, % at 10 µM. 200,000 tested, 9% active; in the data active = inhibition above about 50%;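 note: promastigotes grown with compound for 44 hours at 28 °C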
Arbovirus inh = antivirals against arbovirus infection, primary screen, cell-based, full library, 10K replicate subset; arbovirus infection cell-based antiviral screen; inhibition, % at 10 µM; 200,000 tested, 0.37% active; AID 1251, 2008; in the data active = inhibition above about 30%
WT yeast gro inh = growth inhibition of WT strain, primary screen, mitochondrial fusion inhibitor project, WT and mutant strains, chemical genetic; 190,000 tested, 2.1% active; mitochondrial fusion phenotypic screen; inhibition, % at 10 µM; in the data active = inhibition above about 58%; tested in S. cerevisiae
CHOP inhibitor = inhibitors of CHOP promoter induction, primary screen, cell-based, unfolded protein response, luciferase reporter; AID 2732, 2010; CHO-K1 CHOP-promoter luciferase, tunicamycin-induced, 15-18 h; 220,000 tested, 3.8% active; inhibition, % at 10 µM;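 active = compounds that reduced the stress-induced luciferase reporter signal by more than about 70% of percent inhibition, limit read from the data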
Each line names hits and unclear results; the compound was inactive in the other large screens. A selection: hits, their analogues and other compounds. The true share with any hit is near 12%.

C=CCn1c(-c2csc(-c3ccc(Cl)cc3)n2)n[nH]c1=S	CHOP inhibitor 71.8
O=C1C2C(c3ccccc3)C=CC(c3ccccc3)C2C(=O)N1CCO (centres undefined)	none (no result: CHOP inhibitor)
Cc1ccc(C)c(NC(=O)CSc2ccc(-c3ccco3)nn2)c1	L major viab 55
COc1ccc(CCC(C)Nc2ccc(F)cc2)cc1 (centres undefined)	CHOP inhibitor 88
CCOC(=O)c1ccc(Nc2ncnc3ccc(C)cc23)cc1	none
CC(=O)Nc1ncc(Cc2ccc(Cl)cc2Cl)s1	none
COc1ccc(-c2onc(C)c2-c2ccc(C(=O)OC(C)C)o2)c(O)c1	CHOP inhibitor 82 (no result: WT yeast gro inh)
COc1ccc(-c2cnnc(N/N=C/c3ccc(O)c(O)c3)n2)cc1	none
O=Nc1ccc(NOC(=O)c2ccccc2Br)cc1	L major viab 73, WT yeast gro inh 59
O=C(CSc1ccc(-c2cccs2)nn1)Nc1ccccc1	none
COc1ccccc1C(=O)C1CCCN(C(=O)c2cccc(-n3cccn3)c2)C1 (centres undefined)	none
COc1ccc2nc(NC(=O)c3cccnc3SC)sc2c1	L major viab 81
CCCCn1c2nc3ccccc3nc2c2c(=O)n(CCC(C)C)cnc21	none
CC(=O)NC(Cc1c[nH]c2ccccc12)C(=O)OCC(=O)Nc1ccc2c(c1)OCO2 (centres undefined)	none
CCCc1cc(N2CCN(C(=O)c3ccco3)CC2)n2c(nc3ccccc32)c1C#N	L major viab 71
CCOC(=O)C1(Cc2ccc(Cl)cc2)CCN(C(=O)c2ccoc2)CC1	L major viab 53
Nc1c(C(=O)NCCc2ccc(Cl)cc2)sc2ccc(S(=O)(=O)N3CCCCC3)cc12	L major viab 83
CN1C2CCC1CC(NC(=O)c1nn(C)c3ccccc13)C2 (centres undefined)	none (no result: L major viab, Arbovirus inh, WT yeast gro inh)
Cc1ccccc1Cn1c(O)c(N=NC(=S)Nc2ccccc2F)c2ccccc21	L major viab 76
Cc1cccn2cc(COc3ccc(-c4ccccc4)cc3)nc12	WT yeast gro inh 80
O=C(CSCCO)Nc1cccc([N+](=O)[O-])c1	L major viab 65
O=C(CSc1nnc(CN2CCCCC2)n1-c1ccccc1)c1ccc2c(c1)OCO2	none
O=C(CNc1ccc2ccccc2c1)N/N=C/c1cc2ccccc2nc1Cl	none
CC(C)CC(c1nnnn1Cc1cccs1)N1CCN(c2nc3ccccc3s2)CC1 (centres undefined)	L major viab 97.8
Cc1nn(C(C)C(=O)NCC2CCCO2)c(C)c1[N+](=O)[O-] (centres undefined)	none
Cc1ccc(C(=O)C(C)N2C(=O)NC(C)(c3ccccc3)C2=O)cc1 (centres undefined)	none
CCOc1ccc(CN2CCN(Cc3nc(C(C)C)cs3)CC2CCO)cc1 (centres undefined)	L major viab 81.1
CN(C)S(=O)(=O)c1ccc(NC(=O)COC(=O)C2COc3ccccc3O2)cc1 (centres undefined)	none
O=S(=O)(NCCCN1CCN(c2ccccc2F)CC1)c1cccc2cccnc12	none
O=C(CN1CCCCCC1)N/N=C/c1ccc(Cl)c(Cl)c1	L major viab 87.9
COC(=O)CSc1nc2ccccc2o1	none
CC1(C)Cc2c(sc3c2c(=N)n(Cc2ccco2)c(=O)n3Cc2ccccc2)CO1	L major viab 82, CHOP inhibitor 70
CCOc1ccc(NC2=C(Cl)C(=O)N(C3CCCCC3)C2=O)cc1	none
COc1cc2c(cc1OC)C(c1cccc([N+](=O)[O-])c1)N(C(=O)c1ccccc1C(=O)O)CC2 (centres undefined)	none
Cc1cc2nc(-c3ccc(SCc4ccccn4)nc3)[nH]c2cc1C	L major viab 64
Cc1nc2c3cc(F)ccc3n(Cc3ccccc3)c2s1	CHOP inhibitor 74
COc1ccc(NC(=O)N2CCCC(c3nc(-c4ccc(C(C)C)cc4)no3)C2)cc1 (centres undefined)	WT yeast gro inh 72
Cc1ccc(CNC(=O)C2CCCN(S(=O)(=O)c3c(C)noc3/C=C/N(C)C)C2)cc1 (centres undefined)	none (no result: L major viab, Arbovirus inh, WT yeast gro inh)
O=C(NC1=C(NC2CCS(=O)(=O)C2)C(=O)c2ccccc2C1=O)c1ccccc1 (centres undefined)	L major viab 99.4, CHOP inhibitor 102.3
Cc1csc(N(C(=O)CCNC(=O)c2ccc([N+](=O)[O-])cc2)c2ccccc2)n1	L major viab 64
O=C(COC(=O)c1ccc(-c2ccccc2)cc1)Nc1ccccc1-c1ccccc1	none
Cc1nn(-c2cc(N3CCCCCC3)ccc2[N+](=O)[O-])c(=O)c2ccccc12	none
O=C(NCc1ccccn1)NC1CCCCC1	none
CC1CCc2c(nc3ncnn3c2N2CCN(c3ccccc3)CC2)C1 (centres undefined)	L major viab 51.7
Cc1ccc(C(OCC(O)CNC(C)c2ccccc2)c2ccccc2)cc1 (centres undefined)	L major viab 77.0
O=C(Nc1cccc2ccccc12)c1ccccc1	none (no result: L major viab, Arbovirus inh, WT yeast gro inh)
O=C(COC(=O)c1ccc(O)cc1)Nc1ccccc1-c1ccccc1	L major viab 57
COc1ccccc1/C=C1\SC(=S)N(CC(=O)Nc2nnc(C)s2)C1=O	CHOP inhibitor 72
CC(C)Cn1c(-c2ccco2)csc1=Nc1cccnc1	L major viab 58
Cc1ccc(Oc2ccc(NC(=O)Cn3ccsc3=N)cc2)cc1	L major viab 100
CCCC(=O)NC(=S)Nc1ccc(C(C)=O)cc1	none
C=CC[N+](C)(C)C/C(Cl)=C(\Cl)c1ccccc1	none
Cc1cccc(N2CCN(C(=O)c3ccncc3)CC2C)c1 (centres undefined)	none
CCc1sc(NC(=O)CN2CCOCC2)nc1-c1ccccc1	none
CCN(CC(=O)Nc1ccc2c(c1)OCCO2)Cc1cc(=O)oc2c(C)c(C)ccc12	L major viab 81
OC(c1ccccc1)c1nccc2ccccc12 (centres undefined)	none
CC(=O)CCc1ccc(Oc2nc(-c3cccnc3)nc3ccccc23)cc1	none
Cc1ccc(-c2nn(-c3ccccc3)cc2NC(=O)CCl)cc1	L major viab 93, CHOP inhibitor 104
CCn1cc(C(=O)O)c(=O)c2cc(F)c(N3CCN(C(=S)NC(=O)c4ccccc4Cl)CC3)cc21	none (no result: L major viab, Arbovirus inh, WT yeast gro inh)
CC(=O)Nc1ccc(Cc2nc3c([nH]2)c(=O)n(C)c(=O)n3C)cc1	none (no result: L major viab, Arbovirus inh, WT yeast gro inh)
CNC(=S)N/N=C/c1cn(Cc2c(F)cccc2Cl)c2ccccc12	WT yeast gro inh 62
CC(=O)c1cc(CN2CCN(CC=C(C)C)C(CCO)C2)cs1 (centres undefined)	none
Cc1cccc(C2(c3cccc(C)c3)CC2C(=O)Nc2ccc([N+](=O)[O-])cc2O)c1 (centres undefined)	L major viab 99, WT yeast gro inh 92, CHOP inhibitor 103
CCOC(=O)CN(C#N)c1nc(N(C)C)nc(N(C)C)n1	none
CCCn1c(NCc2cc(C)ccc2O)nc2ccccc21	L major viab 77, Arbovirus inh 36
CC1(C)CC(=O)C2=C(C1)N=C1c3ccccc3C(=O)C1C2c1ccc(Cl)cc1 (centres undefined)	L major viab 94
